One may read the viability as a read-out of living cells in per cent, often relative to untreated cells.

The results in this text go back to PubChem BioAssay (NCATS).

The nature of assay [1]: Quantitative High-Throughput drug screen in 47 multiple myeloma cell lines against the NCATS MIPE library collection: KMS26_JCRB cell viability assay (AID 1918975). Also: nearly all actives have a fitted effect of over 45% in size. Also: potency is read from the fitted curve at half-maximal effect. Summed up: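 We plated 500 myeloma cells per well, pinned in MIPE 4.0 compounds, and incubated for 48 hours at 37C. ATP was then quantified with CellTiter-Glo, with DMSO and media-only wells defining 100% and 0%.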

Assay [2] in a line: Quantitative High-Throughput drug screen in 47 multiple myeloma cell lines against the NCATS MIPE library collection: MOLP8_DSMZ cell viability assay (AID 1918977). Also: nearly all actives have a fitted effect of over 45% in size. Also: potency is read from the fitted curve at half-maximal effect. Summed up: (§1)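 Inhibition of viability over 48 h was scored by ATP content (CellTiter-Glo) in 500-cell wells. Zero and full viability were defined by media-only and DMSO-only wells.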
The nature of assay [3]: Quantitative High-Throughput drug screen in 47 multiple myeloma cell lines against the NCATS MIPE library collection: NCIH929_DSMZ cell viability assay (AID 1918978). Also: nearly all actives have a fitted effect of over 35% in size. Also: potency is read from the fitted curve at half-maximal effect. Summed up: as §1
Assay [4] in a line: Quantitative High-Throughput drug screen in 47 multiple myeloma cell lines against the NCATS MIPE library collection: OCIMY1_PLB cell viability assay (AID 1918979). Also: nearly all actives have a fitted effect of over 35% in size. Summed up: as §1
A short description of assay [5]: Quantitative High-Throughput drug screen in 47 multiple myeloma cell lines against the NCATS MIPE library collection: MM1R_ATCC cell viability assay (AID 1918981). Also: nearly all actives have a fitted effect of over 35% in size. Also: potency is read from the fitted curve at half-maximal effect. In a few lines:
as §1

Assay [6] in a line: Quantitative High-Throughput drug screen in 47 multiple myeloma cell lines against the NCATS MIPE library collection: KMS28PE_JCRB cell viability assay (AID 1918983). Also: nearly all actives have a fitted effect of over 35% in size. Also: potency is read from the fitted curve at half-maximal effect. In a few lines:
as §1

Assay [7] is described as follows: Quantitative High-Throughput drug screen in 47 multiple myeloma cell lines against the NCATS MIPE library collection: SKMM1_PLB cell viability assay (AID 1919863). Also: nearly all actives have a fitted effect of over 35% in size. Also: potency is read from the fitted curve at half-maximal effect. The conditions noted are these: SKMM1 myeloma viability, CellTiter-Glo ATP, 48 h; viability: stronger effect = lower value. Summed up:
as §1

A short description of assay [8]: Quantitative High-Throughput drug screen in 47 multiple myeloma cell lines against the NCATS MIPE library collection: XG6_PLB cell viability assay (AID 1919865). Also: nearly all actives have a fitted effect of over 40% in size. Also: potency is read from the fitted curve at half-maximal effect. Summed up:
as §1

Assay [9] can be described thus: Quantitative High-Throughput drug screen in 47 multiple myeloma cell lines against the NCATS MIPE library collection: XG1_PLB cell viability assay (AID 1919866). Also: nearly all actives have a fitted effect of over 35% in size. Also: potency is read from the fitted curve at half-maximal effect. Summed up:
as §1

Assay [10] in a line: Quantitative High-Throughput drug screen in 47 multiple myeloma cell lines against the NCATS MIPE library collection: VP6_DJ cell viability assay (AID 1919867). Also: nearly all actives have a fitted effect of over 40% in size. Also: potency is read from the fitted curve at half-maximal effect. Summed up:
as §1

Assay [11] in a line: Quantitative High-Throughput drug screen in 47 multiple myeloma cell lines against the NCATS MIPE library collection: L363_DSMZ cell viability assay (AID 1918984). Also: nearly all actives have a fitted effect of over 40% in size. Also: potency is read from the fitted curve at half-maximal effect. In a few lines:
as §1

Assay [12] can be described thus: Quantitative High-Throughput drug screen in 47 multiple myeloma cell lines against the NCATS MIPE library collection: KMS34_JCRB cell viability assay (AID 1918985). Also: nearly all actives have a fitted effect of over 40% in size. Summed up:
as §1

Assay [13] can be described thus: Quantitative High-Throughput drug screen in 47 multiple myeloma cell lines against the NCATS MIPE library collection: OCIMY5_PLB cell viability assay (AID 1918988). Also: nearly all actives have a fitted effect of over 65% in size. Also: potency is read from the fitted curve at half-maximal effect. In a few lines:
as §1

The nature of assay [14]: Quantitative High-Throughput drug screen in 47 multiple myeloma cell lines against the NCATS MIPE library collection: OPM1_PLB cell viability assay (AID 1918989). Also: nearly all actives have a fitted effect of over 40% in size. Also: potency is read from the fitted curve at half-maximal effect. Summed up:
as §1

Assay [15] in a line: Quantitative High-Throughput drug screen in 47 multiple myeloma cell lines against the NCATS MIPE library collection: U266_ATCC cell viability assay (AID 1919864). Also: nearly all actives have a fitted effect of over 35% in size. Also: potency is read from the fitted curve at half-maximal effect. Summed up: as §1
The nature of assay [16]: Quantitative High-Throughput drug screen in 47 multiple myeloma cell lines against the NCATS MIPE library collection: MMM1_PLB cell viability assay (AID 1918976). Summed up: as §1
Assay [17] in a line: Quantitative High-Throughput drug screen in 47 multiple myeloma cell lines against the NCATS MIPE library collection: OCIMY7_PLB cell viability assay (AID 1918987). Also: potency is read from the fitted curve at half-maximal effect; nearly all actives have a fitted effect of over 65% in size. In a few lines: as §1
Assay [18] can be described thus: Quantitative High-Throughput drug screen in 47 multiple myeloma cell lines against the NCATS MIPE library collection: MM1S_ATCC cell viability assay (AID 1918980). Also: nearly all actives have a fitted effect of over 45% in size. Also: potency is read from the fitted curve at half-maximal effect. Summed up: as §1
The nature of assay [19]: Quantitative High-Throughput drug screen in 47 multiple myeloma cell lines against the NCATS MIPE library collection: LP1_DSMZ cell viability assay (AID 1918982). In a few lines: as §1
Assay [20] is described as follows: Quantitative High-Throughput drug screen in 47 multiple myeloma cell lines against the NCATS MIPE library collection: UTMC2_PLB cell viability assay (AID 1919868). Also: potency is read from the fitted curve at half-maximal effect; nearly all actives have a fitted effect of over 55% in size. The conditions noted are these: CellTiter-Glo ATP luminescence, 48 h; viability (% of DMSO control): at 45.8 µM (top of the series). In a few lines:
as §1

Inconclusive results are not listed. Values without a mark were called inactive. Activity calls are given as the source filed them. Calls follow the shape of the dose curve; as a rule, active = well fitted curve in the direction sought with a large enough effect; inconclusive = small, poorly fitted or top-dose-only effect, or another doubt; inactive = no such curve, though single readings can be large; an effect the other way counts as inactive or inconclusive.

`CCCC(CCC)C(=O)O`: the Potency entry in [1], in assay [2], in [3], in [4], in assay [5] and in assay [6] was “inactive” in each case. Further, the viability in assay [7] is 126%. Further, the Potency in assay [8] was 26.4 µM (active); in assay [9], 20.9 µM (active); in assay [10], 18.7 µM (active).

`Nc1nc2c(ncn2COCCO)c(=O)[nH]1`: the Potency entry in [1], in [2], in [3], in assay [6], in [11] and in assay [12] was “inactive” throughout. Further, the Potency entry in [13], in assay [14], in assay [15], in assay [8] and in assay [10] was “inactive” throughout. The viability in assay [7] is 125%. Besides, the Potency in assay [9] is 18.7 µM (active).

In the case of `CC1(C)SCCN(S(=O)(=O)c2ccc(OCC#CCO)cc2)[C@@H]1C(=O)NO`, the Potency in assay [1] was 2.96 µM (active); in [16], 1.87 µM (active); in [17], 5.26 µM (active); in assay [13], 5.26 µM (active); in assay [7], 0.118 µM (active). Further, the Potency entry in [4], in [14] and in assay [9] was “inactive” in each case.

Regarding `CC(C)C[C@H](NC(=O)[C@@H](O)[C@H](N)Cc1ccccc1)C(=O)O`, the Potency in assay [1] is 23.5 µM (active); in [16], 20.9 µM (active); in [2] it was 20.9 µM (active); in [3] it was 20.9 µM (active); in [18], 18.7 µM (active); in [5], 20.9 µM (active). Further, the Potency in assay [19] is 20.9 µM (active); in [6], 20.9 µM (active); in assay [17], 20.9 µM (active); in assay [13], 26.4 µM (active); in assay [14] it was 16.6 µM (active); in assay [7], 26.4 µM (active). Also, the Potency in assay [15] was 23.5 µM (active); in [8], 20.9 µM (active); in assay [9] it was 20.9 µM (active); in assay [20], 23.5 µM (active).

As to `CCc1cncnc1N1CCN(Cc2nc3ccc(C(F)(F)F)cc3[nH]2)CC1`, the Potency in [1] is 4.18 µM (active); in assay [16] it was 16.6 µM (active); in [18], 18.7 µM (active); in assay [5] it was 18.7 µM (active); in [6], 20.9 µM (active); in [11] it was 5.26 µM (active). Besides, the Potency in assay [17] is 23.5 µM (active); in assay [13], 23.5 µM (active); in [14] it was 18.7 µM (active); in assay [7], 18.7 µM (active); in assay [15] it was 6.62 µM (active); in assay [9] it was 10.5 µM (active). Further, the Potency in assay [20] was 18.7 µM (active). Further, the Potency entry in [4] is “inactive”.

For `CNC(=O)c1ccc(N2C(=S)N(c3ccc(C#N)c(C(F)(F)F)c3)C(=O)C2(C)C)cc1F`, the Potency entry in assay [1], in assay [2], in assay [3], in [4], in [5] and in assay [6] was “inactive” in each case. Moreover, the Potency entry in assay [11], in assay [12], in assay [13] and in [14] was “inactive” throughout. Further, the figures for the Potency in [18] and in assay [9] were 18.7 µM (active) and 13.2 µM (active), respectively.

`Cn1cnc([N+](=O)[O-])c1Sc1ncnc2nc[nH]c12`: the Potency in assay [1] is 11.8 µM (active); in [3] it was 16.6 µM (active); in [17], 11.8 µM (active); in [14], 4.69 µM (active); in [15] it was 10.5 µM (active); in assay [9], 5.26 µM (active). Moreover, the Potency was 16.6 µM (active) in assay [10] and 5.26 µM (active) in assay [20]. For the same compound, the Potency entry in assay [2], in [4] and in assay [6] was “inactive” in each case.

Turning to `O=C(O)[C@@H](c1ccc(OCc2ccc3ccccc3n2)cc1)C1CCCC1`, the Potency in assay [1] was 0.0012 µM (active); in assay [17] it was 5.9 µM (active); in assay [9], 5.26 µM (active); in assay [10] it was 5.9 µM (active). Moreover, the Potency entry in assay [2], in assay [3], in assay [4], in assay [18], in assay [6] and in [11] was “inactive” each time. Further, the Potency entry in assay [14] and in assay [15] was “inactive” each time. Further, the viability in assay [7] was 106%.

`CCC(=O)N[C@H]1CC[C@H](C(=O)N(C)c2ccc(-c3nc4ccccc4o3)cc2)C1`: the Potency in assay [16] is 14.8 µM (active); in assay [3], 2.96 µM (active); in [18], 5.26 µM (active); in [5] it was 3.72 µM (active); in assay [6], 18.7 µM (active); in assay [11], 16.6 µM (active). For the same compound, the Potency in assay [17] is 8.33 µM (active); in assay [8], 8.33 µM (active); in assay [9], 6.62 µM (active); in assay [10], 14.8 µM (active). Further, the Potency result in assay [4] was “inactive”. In addition, the viability in [7] was 132%.

Consider `Cc1ccccc1C(C(=O)NC1CCCC1)N(C(=O)Cn1cnc2ccccc21)c1cccc(F)c1` (stereo unspecified), for which the Potency in [16] is 16.6 µM (active); in assay [3] it was 18.7 µM (active); in assay [18], 18.7 µM (active); in assay [19], 3.32 µM (active); in [7] it was 10.5 µM (active); in [15], 23.5 µM (active). Also, the Potency in assay [9] was 18.7 µM (active); in assay [10], 2.35 µM (active). The Potency result in assay [4], in assay [5], in assay [6] and in assay [8] was “inactive” in each case.

As for `COc1ccc(COc2cc3oc(=O)c4cc(C(C)O)ccc4c3cc2OC)cc1` (stereo unspecified), the Potency is 18.7 µM (active) in assay [16]; 18.7 µM (active) in assay [2]; 26.4 µM (active) in assay [3]; 13.2 µM (active) in assay [18]; 23.5 µM (active) in assay [6]; 5.26 µM (active) in assay [11]. Besides, the Potency in assay [13] is 20.9 µM (active); in assay [14] it was 18.7 µM (active); in assay [7], 20.9 µM (active); in [15] it was 13.2 µM (active); in assay [9], 13.2 µM (active); in assay [10], 14.8 µM (active). Further, the Potency in [20] is 20.9 µM (active).

As to `CCOC(=O)N[C@@H]1CC[C@@H]2[C@@H](C1)C[C@H]1C(=O)O[C@H](C)[C@H]1[C@@H]2C=Cc1ccc(-c2cccc(F)c2)cn1`, the Potency entry in [1] and in [2] was “inactive” throughout. The Potency in [5] is 20.9 µM (active); in assay [13], 23.5 µM (active); in assay [9], 16.6 µM (active).

Turning to `CCOC(=O)C1=C[C@]2(CC)CCCN3CCc4c(n1c1ccccc41)[C@@H]32`, the Potency in [16] is 14.8 µM (active); in assay [2], 18.7 µM (active); in assay [3], 8.33 µM (active); in assay [18], 11.8 µM (active); in assay [5], 11.8 µM (active); in assay [19], 20.9 µM (active). Moreover, the Potency in assay [6] is 20.9 µM (active); in assay [11], 11.8 µM (active); in assay [17] it was 9.35 µM (active); in assay [13], 13.2 µM (active); in [14], 8.33 µM (active); in assay [7], 26.4 µM (active). Besides, the Potency was 16.6 µM (active) in assay [15]; 7.43 µM (active) in assay [8]; 6.62 µM (active) in assay [9]; 9.35 µM (active) in assay [10]; 9.35 µM (active) in assay [20].
